In PubChem BioAssay (EPA / NIEHS):
Records with an inconclusive call do not appear. Active and inactive are the calls of the source. The calls were made as follows: active = hit-call score of the fitted dose curve at least 0.9, where 1 is the maximum; inconclusive = response in the unintended direction; inactive = score below 0.9.

Assay: CCTE_Deisenroth_AIME_384WELL_CTox_Active: Cytotoxicity Assessment (CTOX) in CCTE's 384-well Estrogen Receptor Transactivation Assay with AIME metabolic competence (metabolism positive), Deisenroth Lab (AID 2284037);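 also: chemicals first conditioned 2 h by alginate-bound induced rat liver S9 before cells; activity means signal loss indicating cell death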
Protocol: CCTE_Deisenroth_AIME_384WELL (AIME metabolism assay) is a cell-based, single-readout assay that uses VM7Luc4E2, a human mammary gland/breast cell line, with measurements taken at 24 hour after chemical dosing in a 384-well plate.CCTE_Deisenroth_AIME_384WELL_CTox_Active is one of four assay components measured or calculated from the CCTE_Deisenroth_AIME_384WELL assay. It is designed to make measurements of a protease substrate, a type of viability indicator, as detected with substrate cleavage to a fluorescent probe in living cells.CCTE_Deisenroth_AIME_384WELL_CTox_Active is a component of the CCTE_Deisenroth_AIME_384WELL assay that measures the effect of retroftting the VM7Luc ERTA assay with the Alginate Immobolization of Metabolic Enzymes (AIME) metabolism method. AIME is optimized to impart phase I hepatic metabolism using phenobarbital/beta-naphthoflavone induced hepatic S9 from male Sprague Dawley rats. Parent chemicals are incubated for 2 hours in the AIME assay prior to transfer to the VM7Luc ERTA assay plate. […] This endpoint evaluates cytotoxicity in metabolism positive mode. Using a type of flourescent probe in VM7Luc cells, loss-of-signal activity can be used to understand loss of viability. This assay endpoint, CCTE_Deisenroth_AIME_384WELL_CTox_Active, was analyzed with bidirectional fitting in the ERTA assay.
The AIME procedure consists of a preparative "pre-stamping" step using a barium chloride/poly-L-lysine (PLL) solution followed by "stamping" the lid in alginate-hepatic S9 (metabolism positive) or alginate-water (metabolism negative) to form microspheres. Once stamping is completed, the AIME lids are placed in duplicate microplates (metabolism positive or negative) containing chemical solutions and incubated for two hours to facilitate metabolic reactions. The conditioned medium, containing parent chemical or metabolites, is then transferred to the cell-based VM7Luc Estrogen Receptor Transactivation Assay (ERTA) for 24 hours. A typical experimental design tests a 10-point concentration series (0.002 - 200 uM) for 8 compounds (96-well format) (Deisenroth 2020) or 32 compounds (384-well format) (Hopperstad 2022) in single technical replicate. AIME assay controls include trans-stilbene (bioactivated control) and ethylparaben (bioinactivated control). ERTA assay plate controls include 17-beta estradiol (positive control) and DMSO (solvent control). Experiments typically comprise a minimum of four experimental replicates (n=4).

SMILES	outcome	AC50
CC(C)O.CC(C)O.OCCN(CCO)CCO.OCCN(CCO)CCO.[Ti]	inactive	
Cc1cc(Cl)ccc1OCCCC(=O)O	inactive	
O=C(CBr)c1ccc(O)cc1	inactive	
COc1ccc(N)cc1	inactive	
CCN(CCO)CCO	inactive	
Cc1cc(Cl)ccc1OC(C)C(=O)O (stereo unspecified)	inactive	
CNC(=O)O/N=C/C(C)(C)S(C)(=O)=O	inactive	
N#CCC#N	inactive	
O=S1(=O)OC(c2cc(Br)c(O)c(Br)c2)(c2cc(Br)c(O)c(Br)c2)c2ccccc21		160 µM (active)
Oc1cc(Cl)c(Cl)cc1Cl		100 µM (active)
CCOc1ccc(N)cc1	inactive	
O=c1[nH]c(=O)n(Cl)c(=O)n1Cl	inactive	
CCC[CH2][Sn]([Cl])([Cl])[CH2]CCC		13.6 µM (active)
CCCCCCCCCCCCc1cccc(S(=O)(=O)O)c1	inactive	
N#CS	inactive	
Nc1ncn[nH]1	inactive	
